Assay [1] can be described thus: qHTS assay to identify small molecule agonists of the RXR signaling pathway - cell viability counter screen (AID 1159529). Note: nearly all actives have a fitted effect of over 50% in size. Note: potency is the fitted concentration of half-maximal effect. An outline of the steps:
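CellTiter-Glo luminescence gave viability in the wells also read for beta-lactamase. Cells (RXR-alpha-UAS-bla HEK 293T, 2% charcoal-stripped FBS medium) had 5 hr plating, then 16 hr compound exposure at 37 C; tetraoctyl ammonium bromide served as positive control.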
(qHTS replaces the single test concentration by a dilution series.)

Assay [2] is described as follows: qHTS assay to identify small molecule antagonists of the retinoid acid receptor (RAR) signaling pathway - cell viability counter screen (AID 1159551). Note: nearly all actives have a fitted effect of over 35% in size. Note: potency is the fitted concentration of half-maximal effect. In outline: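 Seed C3RL4 cells; next day add compound, then retinol to 1 uM final; incubate 6 h at 37 C; add CellTiter-Glo; read luminescence after 30 min at RT.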
Assay [3] is described as follows: qHTS assay to identify small molecule antagonists of the estrogen related receptor (ERR) signaling pathway - cell viability counter screen (AID 1224818).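 Note: viability measured after 17.5 h of compound exposure.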 In outline: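 In the same ERR cell assay, compound-treated wells (17.5 h, 37 C) were multiplexed with a fluorogenic viability reagent, CellTiter-Fluor, read after 30 min to flag cytotoxic substances.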
A short description of assay [4]: qHTS assay to identify small molecule antagonists of the estrogen related receptor signaling pathway with the pleiotropic PPARgamma coactivator (PGC) cell viability counter screen (AID 1224822). In outline: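 Compounds in DMSO, with positive and negative controls, were applied to PGC/ERR cells (2,000/well) and left 17.5 h at 37 C before CellTiter-Fluor detection.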

A short description of assay [5]: qHTS assay to identify small molecule antagonists of the retinoic acid receptor (RAR) signaling pathway (AID 1159552; note: nearly all actives have a fitted effect of over 50% in size; note: potency is the fitted concentration of half-maximal effect). In outline: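 Luminescent RARE reporter read-out in C3RL4 cells: 6 hr co-treatment at 37 C of test compounds with retinol at 1 uM final. Cells plated overnight beforehand; luciferase reagent incubated 30 min at room temperature before reading.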

Assay [6] is described as follows: qHTS assay to identify small molecule agonists of the retinoic acid receptor (RAR) signaling pathway (AID 1159553). Conditions: C3RL4 RARE luciferase reporter, agonist, 6 h; activation: at 73.3 µM (top of the series) unless noted. An outline of the steps: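 Activation of retinol signaling was monitored via a RARE luciferase reporter in C3RL4 cells. After 6 hr compound treatment at 37 C, detection reagent was added for 30 min at room temperature before luminescence reading.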

The nature of assay [7]: qHTS assay to identify small molecule antagonists of the estrogen related receptor (ERR) signaling pathway (AID 1224819;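 note: luminescence from an ERR-driven luciferase reporter measured with One-Glo reagent; nearly all actives have a fitted effect of over 50% in size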). In outline:
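qHTS in ERR cells, 2,000/well, 1536 format. Cpd (DMSO) added after 6 h settle, 18 h 37 C. One-Glo luminescence, 30 min RT.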

Assay [8] in a line: qHTS assay to identify small molecule agonists of the estrogen related receptor (ERR) signaling pathway (AID 1224820). In outline: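 ERR reporter cells (NTP line) plated 2,000/well, incubated 6 h at 37 C/5% CO2, then pinned with compounds in DMSO and held 18 h at 37 C. One-Glo added; luminescence read after 30 min at room temperature.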
Assay [9] relates to estrogen-related receptor alpha (ERRalpha) with PGC-1alpha coactivator, human. The assay is described as follows: qHTS assay to identify small molecule antagonists of the estrogen related receptor signaling pathway with the pleiotropic PPARgamma coactivator (PGC) (AID 1224821; calls by dose curve;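 note: lower luminescence signal means antagonism of PGC/ERR signalling; nearly all actives have a fitted effect of over 50% in size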). In outline:
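Cells engineered for PGC/ERR signalling (line from NTP) were plated 6 h at 37 C/5% CO2, then exposed to DMSO-dissolved compound for 18 h at 37 C. Luciferase activity was read by One-Glo luminescence after 30 min at room temperature.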

The nature of assay [10]: qHTS assay to identify small molecule agonists of the estrogen related receptor signaling pathway with the pleiotropic PPARgamma coactivator (PGC) (AID 1224823). An outline of the steps:
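PGC/ERR reporter cells were seeded, rested 6 h at 37 C/5% CO2, then exposed to compounds in DMSO by pin transfer for 18 h at 37 C. Luciferase activity was read as luminescence after One-Glo reagent and 30 min at room temperature.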

Molecules are shown by their SMILES. “And” between values parts separate entries of the source, which are not always exact repeats. Identical values can stand only once. Records with an inconclusive call do not appear. Some compounds were tested as several samples or in several runs, with calls that do not always agree. The source made the active and inactive calls. Unless noted, calls come from the whole dose curve; as a rule, active = well fitted curve in the direction sought with a large enough effect in the repeat runs; inconclusive = weak or mixed curves; inactive = no such curve, though single readings can be large; an effect the other way counts as inactive or inconclusive.

With `C[N+](C)(C)CC(=O)O`, the Potency result in assay [1], in assay [2] and in [4] was “inactive” in each case. The outcome in assay [3] was inactive.
For `O=NN1CCOCC1`, the Potency result in [1], in assay [2], in [5] and in assay [6] was “inactive” in each case.
Take `Cc1ccc(N=CN(C)C=Nc2ccc(C)cc2C)c(C)c1`: the Potency in assay [1] is 43.8 µM (active) and 43.6 µM (active) and inactive. Also, the Potency result in assay [2], in [5] and in assay [6] was “inactive” each time.
Take `O=C1Nc2ccc(Cl)cc2C(c2ccccc2)=NC1O` (stereo not given): the Potency result in assay [1], in [2], in [5] and in assay [6] was “inactive” each time.
With `O=C(O)c1nn(Cc2ccc(Cl)cc2Cl)c2ccccc12`, the Potency entry in [1], in assay [2], in assay [5], in [6], in assay [7] and in assay [9] was “inactive” in each case. In addition, the Potency entry in [4] was “inactive”. The compound was classed as inactive in assay [3], in assay [8] and in assay [10].
For `C=CC(Cl)CCl` (stereo not given), the Potency result in assay [1], in assay [2], in [5] and in assay [6] was “inactive” each time.
Take `C[N+](C)(C)C`: the Potency entry in assay [1], in [2] and in [6] was “inactive” throughout.
In the case of `CCOP(=S)(OCC)OP(=S)(OCC)OCC`, the Potency result in assay [1], in assay [2], in assay [5] and in assay [6] was “inactive” throughout.
For `CCCCOCC1CO1` (stereo not given), the Potency entry in assay [1], in assay [2], in [5] and in assay [6] was “inactive” each time.
On to `CC(C)(c1ccccc1)c1ccc(O)cc1`, for which the Potency in assay [1] is 43.3 µM (active) and 54.9 µM (active); in assay [5], 61.1 µM (active). In addition, the Potency entry in [2] and in assay [6] was “inactive” each time.
With `CC1CC(=O)O1` (stereo not given), the Potency result in assay [1], in [2], in assay [5] and in assay [6] was “inactive” throughout.
Consider `CC1(C)Cc2cccc(O)c2O1`, for which the Potency entry in [1], in [2], in [5] and in assay [6] was “inactive” in each case.
For `CCCCCCCCCCCCCl`, the Potency result in assay [1], in assay [2], in [5] and in assay [6] was “inactive” throughout.
As for `S=c1[nH]c2ccccc2[nH]1`, the Potency result in assay [1], in assay [2], in [5] and in assay [6] was “inactive” throughout.
For `C[C@]12CCC(=O)C=C1CC[C@@H]1[C@@H]2CC[C@@]2(C)[C@H]1CC[C@]2(C)O`, the Potency result in assay [1], in assay [2], in [6] and in assay [4] was “inactive” throughout. Also, the Potency in assay [5] is 43.6 µM (active). Moreover, the call in assay [3] was inactive.
For `O=S(=O)(O)C(F)(F)C(F)(F)C(F)(F)C(F)(F)C(F)(F)C(F)(F)C(F)(F)C(F)(F)F`, in [1], the Potency entry is “inactive and 19.5 µM (active)”. Moreover, the Potency entry in [2], in [7], in [9] and in [4] was “inactive” in each case. Further, the compound was called inactive in assay [3], in [8] and in assay [10].
Turning to `CNC(=O)Oc1cccc2c1OC(C)(C)C2`, the Potency result in assay [1], in assay [2], in assay [5] and in assay [6] was “inactive” throughout.
For `CNC(=S)S`, the Potency result in assay [2] is “inactive”.
With `Oc1ccc(Cl)cc1Cc1ccccc1`, the Potency in [1] is 49 µM (active) and 24.8 µM (active); in assay [2], 55.1 µM (active) and inactive; in assay [5], 27.6 µM (active) and inactive. The Potency entry in assay [6] and in assay [4] was “inactive” throughout. In addition, the compound was called inactive in assay [3].
Consider `NN=C(N)N`, for which the Potency result in [1], in [2] and in assay [4] was “inactive” in each case. In addition, the result in [3] was inactive.
Turning to `[CH3][Sn]([Cl])([Cl])[Cl]`, the Potency result in assay [1], in [2], in assay [5] and in assay [6] was “inactive” each time.
Regarding `CCC1(c2ccc(N)cc2)CCC(=O)NC1=O` (stereo not given), the Potency result in assay [1], in assay [2], in assay [7], in [9] and in assay [4] was “inactive” throughout. Further, the outcome in [3], in assay [8] and in assay [10] was inactive.
Regarding `CCOP(=O)(OCC)OCC`, the Potency entry in [1], in [2], in [5] and in [6] was “inactive” throughout.
For the compound `CCCCSP(=O)(SCCCC)SCCCC`, the Potency result in assay [1], in assay [2], in assay [5] and in assay [6] was “inactive” throughout.
Turning to `OC(c1ccc(Cl)cc1)(c1cncnc1)c1ccccc1Cl` (stereo not given), the Potency entry in assay [1], in assay [2] and in [6] was “inactive” in each case. Also, the Potency in assay [5] was 27.8 µM (active) and inactive.
Take `CCOS(=O)(=O)OCC`: the Potency result in assay [2] was “inactive”.
As to `Brc1ccc(Br)cc1`, the Potency entry in [1], in assay [2], in [5] and in assay [6] was “inactive” in each case.
With `CCOP(=S)(OCC)SCSC(C)(C)C`, the Potency result in [2] was “inactive”.
On to `Nc1ncn[nH]1`, for which the Potency entry in assay [1], in assay [2], in [5] and in assay [6] was “inactive” throughout.
Consider `CC(C)=CC1C(C(=O)OCN2C(=O)C3=C(CCCC3)C2=O)C1(C)C` (stereo not given), for which, in [2], the Potency result was “inactive”.
Turning to `CC(C)(O)C(=O)Nc1ccc([N+](=O)[O-])c(C(F)(F)F)c1`, the Potency result in [1], in assay [2], in assay [5] and in [6] was “inactive” in each case.
On to `Cc1cc(Cl)ccc1N=CN(C)C`, for which the Potency entry in [2] was “inactive”.

Source of the values: PubChem BioAssay (Tox21).
